From PubChem BioAssay (Tox21)
Results filed as inconclusive are left out. A call without a number means that no potency is given here. Some compounds were tested as several samples or in several runs, with calls that do not always agree. Calls of active or inactive are those of the source. The call rests on the fitted dose curve; in most records, active means well fitted cell-killing curve with a large enough effect in the repeat runs; inconclusive means weak or mixed curves, or effect the other way; inactive means no such curve, though single readings can be large or run the other way.

assay: qHTS assay to identify small molecule agonists of the farnesoid-X-receptor (FXR) signaling pathway - cell viability counter screen (AID 743218); details: FXR-bla HEK293T viability, CellTiter-Glo luminescence, 16 h; series mostly up to 62.6 µM; further: nearly all actives have a fitted effect of over 45% in size
Text: U.S. Tox21 Program National Center for Advancing Translational Sciences [NCATS] NIH Chemical Genomics Center [NCGC] U.S. Environmental Protection Agency [EPA] National Institutes of Environmental Health Sciences [NIEHS] National Toxicology Program [NTP] U.S. Food and Drug Administration [FDA] Tox21 Assay Overview: The farnesoid-X-receptor (FXR), a nuclear hormone receptor, is highly expressed in liver, intestine, kidney and adrenal cortex. Natural ligands of FXR are the bile acids (Cholic acid, Chenodeoxy cholic acid etc). FXR is an important regulator of diverse metabolic pathways, including the bile acid homeostasis, lipid and glucose metabolisms. FXR regulates the expression of target genes by binding either as a monomer or as a heterodimer with the retinoid X receptor (RXR). Numerous studies have reported that FXR exerts protective function during cholestasis, diabetes, liver regeneration, and cancer. To identify compounds that activate FXR signaling, GeneBLAzer FXR-UAS-bla HEK 293T cell line (Invitrogen, Carlsbad, CA) containing a beta-lactamase reporter gene under the control of a UAS response element was used to screen the Tox21 10K compound library. The cytotoxicity of the Tox21 compound library against the FXR-bla cell line was tested in parallel by measuring the cell viability using CellTiter-Glo assay in the same wells.
Tox21 Assay Protocol Summary: FXR-bla cells were dispensed at 5000 cells/5uL/well in 1536-well black wall/clear bottom plates using a Multidrop Combi (Thermo Fisher Scientific, Waltham, MA) dispenser. After the assay plates were incubated at 37 C and 5% CO2 for 5 h, 23 nL of compounds dissolved in DMSO, positive controls or DMSO only was transferred to the assay plate by a Pintool station (Kalypsys, San Diego, CA). The assay plates were incubated at 37C for 16 h. After 1 uL of LiveBLAzerTM B/G FRET substrate was added using a Bioraptr Flying Reagent Dispenser (FRD) workstation (Beckman Coulter, Indianapolis, IN), the plates were incubated at room temperature for 2 h, and fluorescence intensity was measured by an Envision plate reader (PerkinElmer, Shelton, CT). For cell viability readout that measures cytotoxicity, 4uL/well of CellTiter-Glo reagent was added into the assay plates using a Bioraptr FRD. After 30 min incubation at room temperature, the luminescence intensity in the plates was measured using a ViewLux plate reader (PerkinElmer).
Potency means the concentration at half of the fitted maximal effect.

Question: For CCCCCC=O, which Potency is on record?
Answer: inactive

Question: For CC(=O)[C@@]1(O)CC[C@H]2[C@@H]3C[C@H](C)C4=CC(=O)C=C[C@]4(C)[C@@]3(F)[C@@H](O)C[C@@]21C, which Potency is on record?
Answer: inactive

Question: With CC(=O)O[C@]1(C(C)=O)CC[C@H]2[C@@H]3C=C(Cl)C4=CC(=O)CC[C@]4(C)[C@H]3CC[C@@]21C as the molecule, how does the Potency read?
Answer: inactive

Question: Which Potency does the source give for CC(=O)Oc1c(C)c(C)c2c(c1C)CC[C@@](C)(CCC[C@H](C)CCC[C@H](C)CCCC(C)C)O2 here?
Answer: inactive

Question: For Cc1ccc(C(C)(C)C)cc1, which Potency is on record?
Answer: inactive

Question: Which Potency does the source give for OCCNCCO here?
Answer: inactive

Question: Which Potency does the source give for CN(C)/N=N/c1nc[nH]c1C(N)=O here?
Answer: inactive

Question: Which Potency does the source give for c1ccc2c(c1)ccc1cc3c(ccc4ccccc43)cc12 here?
Answer: inactive

Question: For Oc1c(Cl)ccc(Cl)c1Cl, which Potency is on record?
Answer: inactive

Question: For C=CN1CCCC1=O, which Potency is on record?
Answer: inactive

Question: Which Potency does the source give for OC[C@@H](O)[C@@H](O[C@@H]1O[C@H](CO)[C@H](O)[C@H](O)[C@H]1O)[C@H](O)[C@@H](O)CO here?
Answer: inactive

Question: For CCC/C=C/C=O, which Potency is on record?
Answer: inactive

Question: For Nc1cc(Cl)c(N)c(Cl)c1, which Potency is on record?
Answer: inactive

Question: Which Potency does the source give for c1ccc2ncccc2c1 here?
Answer: inactive

Question: Which Potency does the source give for C=C[C@H]1CN2CC[C@H]1C[C@@H]2[C@@H](O)c1ccnc2ccc(OC)cc12 here?
Answer: 24.1 µM (active) and inactive

Question: With CC(C)[N+](C)(CCOC(=O)C1c2ccccc2Oc2ccccc21)C(C)C as the molecule, how does the Potency read?
Answer: inactive

Question: Which Potency does the source give for [Na+] here?
Answer: inactive

Question: Which Potency does the source give for Brc1nc2ccccc2s1 here?
Answer: inactive

Question: For CCOC(=O)C(C)Oc1ccc(Oc2cnc3cc(Cl)ccc3n2)cc1 (stereo not given), which Potency is on record?
Answer: inactive

Question: For CC1(C)NC(=O)N(c2ccc([N+](=O)[O-])c(C(F)(F)F)c2)C1=O, which Potency is on record?
Answer: inactive

Question: Which Potency does the source give for Cc1ccc(C(C)(C)C)c(O)c1 here?
Answer: inactive

Question: With CC1=CC(C)(C)Nc2ccccc21 as the molecule, how does the Potency read?
Answer: inactive

Question: For Nc1ccc(N)c(Cl)c1, which Potency is on record?
Answer: inactive

Question: Which Potency does the source give for CC(C)=CCO here?
Answer: inactive

Question: With CC(=O)[C@H]1CC[C@H]2[C@@H]3CC=C4C[C@@H](O)CC[C@]4(C)[C@H]3CC[C@]12C as the molecule, how does the Potency read?
Answer: inactive

Question: For Nc1ccc2c(O)cc(S(=O)(=O)O)cc2c1, which Potency is on record?
Answer: inactive

Question: With O=C(O)CCCCCCCCCCCC(=O)O as the molecule, how does the Potency read?
Answer: inactive

Question: With O=C(O)c1ccc(O)cc1 as the molecule, how does the Potency read?
Answer: inactive

Question: With Cc1ccc([N+](=O)[O-])c(C)c1 as the molecule, how does the Potency read?
Answer: inactive

Question: For COCCOCCOCCO, which Potency is on record?
Answer: inactive

Question: For COC(=O)CC(=O)OC, which Potency is on record?
Answer: inactive

Question: For CCCCCCCCCCC(CO)CCCCCCCC (stereo not given), which Potency is on record?
Answer: inactive

Question: With O=C(O)CCCC(=O)O as the molecule, how does the Potency read?
Answer: inactive

Question: With C[C@]12CC[C@@H]3c4ccc(O)cc4CC[C@H]3[C@@H]1CC[C@@H]2O as the molecule, how does the Potency read?
Answer: inactive

Question: Which Potency does the source give for [O-]/[N+](=N\O)c1ccccc1 here?
Answer: inactive

Question: For C1CN(SSN2CCOCC2)CCO1, which Potency is on record?
Answer: inactive

Question: With CCCCCC1C(=O)CCC1CC(=O)OC (stereo not given) as the molecule, how does the Potency read?
Answer: inactive

Question: For CC(=O)Oc1ccc(C(c2ccc(OC(C)=O)cc2)c2ccccn2)cc1, which Potency is on record?
Answer: inactive

Question: With CC/C=C\C/C=C\C/C=C\CCCCCCCC(=O)O as the molecule, how does the Potency read?
Answer: inactive

Question: Which Potency does the source give for NCCOCCO here?
Answer: inactive
